“And” between values parts separate entries of the source, which are not always exact repeats. Equal entries are not always repeated. The source made the active and inactive calls. Rule as the data show it: active = inhibition above about 80%; inactive = the rest.
Test: HTB85 osteosarcoma cell growth inhibition, synergistic combos for chromothripsis tumors, BGB or cisplatin IC20 combos (AID 1671453);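 also: cells exposed for 96 hours before readout; 0% = vehicle DMSO and 100% = high DMSO killing control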
Conditions: HTB85 osteosarcoma cells, drug combinations, measured here: with cisplatin IC20, at 0.5 µM, stronger effect = higher value
With `C[C@H]1COc2c(C3(N)CC3)c(F)cc3c(=O)c(C(=O)O)cn1c23` the inhibition was -17.4%.
`CCN1CCN(c2cc3c(cc2F)c(=O)c(C(=O)O)cn3C2CC2)CC1` gave an inhibition of 19.5%.
With `O=C(O)P(=O)(O)O` the inhibition was 20.5%.
For `CC1CCc2cc(F)cc3c(=O)c(C(=O)O)cn1c23` (stereo not given), the inhibition was -16.2% and -0.916%.
For `CN(C)/N=N/c1nc[nH]c1C(N)=O`, the inhibition was -17.3% and -45.8%.
For `Nc1nc2c(ncn2CCC(CO)CO)c(=O)[nH]1`, the inhibition was -24.9% and -1.09%.

Same assay, conditions: HTB85 osteosarcoma cells, drug combinations, measured here: with cisplatin IC20, at 5 µM, stronger effect = higher value
In the case of `C[C@H]1COc2c(C3(N)CC3)c(F)cc3c(=O)c(C(=O)O)cn1c23`, the inhibition is reported as -41%.
Work on `CCN1CCN(c2cc3c(cc2F)c(=O)c(C(=O)O)cn3C2CC2)CC1` yielded an inhibition of -34%.
Work on `O=C(O)P(=O)(O)O` yielded an inhibition of -22.8%.
In the case of `CC1CCc2cc(F)cc3c(=O)c(C(=O)O)cn1c23` (stereo not given), the inhibition is reported as -23.6% and -6.11%.
With `CN(C)/N=N/c1nc[nH]c1C(N)=O` the inhibition was -16% and -61.7%.
For `Nc1nc2c(ncn2CCC(CO)CO)c(=O)[nH]1`, the inhibition was -9.05% and -28%.

Same assay, conditions: HTB85 osteosarcoma cells, drug combinations, single agent, at 5 µM, stronger effect = higher value
With `C[C@H]1COc2c(C3(N)CC3)c(F)cc3c(=O)c(C(=O)O)cn1c23` the inhibition was 3.14%.
Work on `CCN1CCN(c2cc3c(cc2F)c(=O)c(C(=O)O)cn3C2CC2)CC1` yielded an inhibition of -31.7%.
For `O=C(O)P(=O)(O)O`, the inhibition was -25.8%.
For `CC1CCc2cc(F)cc3c(=O)c(C(=O)O)cn1c23` (stereo not given), the inhibition was -1.52% and 15.2%.
In the case of `CN(C)/N=N/c1nc[nH]c1C(N)=O`, the inhibition is reported as -8.44% and -20.4%.
With `Nc1nc2c(ncn2CCC(CO)CO)c(=O)[nH]1` the inhibition was -16.3% and 0.079%.

Test: CRL2098 osteosarcoma cell growth inhibition, synergistic combos for chromothripsis tumors, BGB or cisplatin IC20 combos (AID 1671454);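 also: cells exposed for 96 h before readout; 0% = vehicle DMSO and 100% = killing by high DMSO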
Conditions: CRL2098 osteosarcoma cells, drug combinations, at 0.5 µM, stronger effect = higher value
For `C[C@H]1COc2c(C3(N)CC3)c(F)cc3c(=O)c(C(=O)O)cn1c23`, the inhibition was -44.1% (inactive).
In the case of `CCN1CCN(c2cc3c(cc2F)c(=O)c(C(=O)O)cn3C2CC2)CC1`, the inhibition is reported as -28.3% (inactive).
For `O=C(O)P(=O)(O)O`, the inhibition was -107% (inactive).
In the case of `CC1CCc2cc(F)cc3c(=O)c(C(=O)O)cn1c23` (stereo not given), the inhibition is reported as -7.35% (inactive) and -5.05% (inactive).
In the case of `CN(C)/N=N/c1nc[nH]c1C(N)=O`, the inhibition is reported as -3.56% (inactive) and -92.1% (inactive).
For `Nc1nc2c(ncn2CCC(CO)CO)c(=O)[nH]1`, the inhibition was -37% (inactive) and -44.9% (inactive).

Same assay, conditions: CRL2098 osteosarcoma cells, drug combinations, measured here: combination with BGB at IC20, at 0.5 µM, stronger effect = higher value
In the case of `C[C@H]1COc2c(C3(N)CC3)c(F)cc3c(=O)c(C(=O)O)cn1c23`, the inhibition is reported as -27.6%.
Work on `CCN1CCN(c2cc3c(cc2F)c(=O)c(C(=O)O)cn3C2CC2)CC1` yielded an inhibition of -35.5%.
`O=C(O)P(=O)(O)O` showed an inhibition of -77.3%.
In the case of `CC1CCc2cc(F)cc3c(=O)c(C(=O)O)cn1c23` (stereo not given), the inhibition is reported as 15.7% and -0.776%.
With `CN(C)/N=N/c1nc[nH]c1C(N)=O` the inhibition was -50.1% and -47.1%.
For `Nc1nc2c(ncn2CCC(CO)CO)c(=O)[nH]1`, the inhibition was -37.8% and -1.8%.

— PubChem BioAssay
